The values that follow come from ChEMBL document CHEMBL3988442, “University of Dundee, Small-Polar-MMV Screening Library” (2021).

Set-up in all cases: scale not given: direction of the effect not stated beside the values
Test [1] addresses Protein translocase subunit SecA (Escherichia coli (strain K12)) (UniProt P10408). The experiment in a line: Assay to Identify E. coli SecA ATPase Inhibitors. In kind it is functional. The note with it: 30 µM.
The target in test [2] is T1, Ubiquitin-activating enzyme e1, putative (Leishmania donovani (strain BPK282A1)) (UniProt E9BSI1).
T1 sequence (whole entry): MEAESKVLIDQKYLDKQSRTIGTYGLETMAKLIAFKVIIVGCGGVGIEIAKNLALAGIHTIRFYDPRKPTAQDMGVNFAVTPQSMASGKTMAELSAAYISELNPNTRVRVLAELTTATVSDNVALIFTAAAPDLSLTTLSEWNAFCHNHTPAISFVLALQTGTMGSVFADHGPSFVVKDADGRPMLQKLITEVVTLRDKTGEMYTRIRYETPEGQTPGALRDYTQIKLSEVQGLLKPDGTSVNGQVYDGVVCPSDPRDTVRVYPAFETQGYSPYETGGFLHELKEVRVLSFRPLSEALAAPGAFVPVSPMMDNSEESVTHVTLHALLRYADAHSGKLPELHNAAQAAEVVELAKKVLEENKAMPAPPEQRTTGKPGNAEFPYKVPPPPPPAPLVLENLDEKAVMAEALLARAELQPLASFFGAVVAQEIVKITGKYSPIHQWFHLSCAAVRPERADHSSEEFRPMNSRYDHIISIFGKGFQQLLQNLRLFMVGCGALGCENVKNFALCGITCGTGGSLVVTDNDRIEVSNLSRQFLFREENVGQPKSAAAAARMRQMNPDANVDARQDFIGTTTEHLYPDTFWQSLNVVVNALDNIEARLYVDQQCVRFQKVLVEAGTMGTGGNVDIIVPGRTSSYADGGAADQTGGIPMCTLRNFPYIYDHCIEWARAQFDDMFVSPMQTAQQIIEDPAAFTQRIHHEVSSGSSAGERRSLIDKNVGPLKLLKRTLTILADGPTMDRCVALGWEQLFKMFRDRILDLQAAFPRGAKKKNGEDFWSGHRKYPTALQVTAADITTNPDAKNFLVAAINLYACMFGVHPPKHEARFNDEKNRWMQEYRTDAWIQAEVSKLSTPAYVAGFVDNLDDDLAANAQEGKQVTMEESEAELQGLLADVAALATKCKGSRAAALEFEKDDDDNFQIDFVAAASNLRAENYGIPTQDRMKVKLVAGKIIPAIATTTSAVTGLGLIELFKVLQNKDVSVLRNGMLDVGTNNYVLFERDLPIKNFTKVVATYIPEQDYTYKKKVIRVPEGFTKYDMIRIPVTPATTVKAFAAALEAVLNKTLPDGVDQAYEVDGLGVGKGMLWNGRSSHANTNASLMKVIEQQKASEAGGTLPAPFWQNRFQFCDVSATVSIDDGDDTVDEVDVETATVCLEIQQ
The experiment in a line: Leishmania donovani Ubiquitin Activating Enzyme (LdE1). It counts as functional. The note with it: 30 µM.

Test [3] has as its target AMP-activated protein kinase, AMPK (Homo sapiens) (UniProt P54646+O43741+P54619+Q9UGJ0+Q9Y478+Q13131+Q9UGI9). As to the kind of experiment: AMP-dependent Kinase enzyme assay. An in vitro enzyme assay that detects ADP turnover that is directly proportional to AMPK activity. This uses naive AMPK that is activated during the assay with MK-8722. In kind it is functional. The note with it: 30 µM.

Test [4] addresses Sialic acid-binding Ig-like lectin 9 (Homo sapiens) (UniProt Q9Y336). The experiment in a line: Hs-Siglec9 ALPHAscreen SOP 20170721. The note with it: 10 µM. (In general: In Alpha technology, singlet oxygen from a donor bead excites a nearby acceptor bead.)
The next test relates to Trypanosoma cruzi. As to the kind of experiment: Trypanosoma cruzi phosphomannomutase and mannose-1-phosphate guanylyltransferase assay. It counts as functional. The note with it: 10 µM.
The target in test [5] is T2, Arginase-2, mitochondrial (Homo sapiens) (UniProt P78540).
T2 sequence (whole entry): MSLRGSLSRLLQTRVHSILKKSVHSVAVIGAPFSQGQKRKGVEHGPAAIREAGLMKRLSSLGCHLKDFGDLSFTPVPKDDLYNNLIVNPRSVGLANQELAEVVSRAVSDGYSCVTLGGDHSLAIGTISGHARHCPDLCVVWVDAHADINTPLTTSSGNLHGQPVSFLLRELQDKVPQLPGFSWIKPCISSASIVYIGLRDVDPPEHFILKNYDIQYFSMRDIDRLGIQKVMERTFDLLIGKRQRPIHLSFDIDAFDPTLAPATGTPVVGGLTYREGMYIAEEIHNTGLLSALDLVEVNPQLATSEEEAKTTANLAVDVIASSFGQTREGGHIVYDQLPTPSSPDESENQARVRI
As to the kind of experiment: in vitro enzyme assay to detect the production of urea directly proportional to the activity of Arginase II. Note: in the data most compounds retested in dose-response had high values. In kind it is functional. The following applies: 33.3 µM.

Test [6] has as its target T3, Proteasome subunit beta (Trypanosoma cruzi) (UniProt O96673).
T3 sequence (whole entry): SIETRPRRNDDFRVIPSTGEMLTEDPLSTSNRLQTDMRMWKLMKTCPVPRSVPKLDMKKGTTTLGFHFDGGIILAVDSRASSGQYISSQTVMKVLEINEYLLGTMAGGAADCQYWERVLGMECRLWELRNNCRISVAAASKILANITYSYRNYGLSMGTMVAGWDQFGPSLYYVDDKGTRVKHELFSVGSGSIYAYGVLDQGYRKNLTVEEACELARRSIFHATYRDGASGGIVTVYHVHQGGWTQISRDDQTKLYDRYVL
The experiment in a line: Trypanosoma cruzi proteasome chymotrypsin-like activity (TcProtChymo) assay. Note: in the data most compounds retested in dose-response had high values. It counts as functional. The note with it: 9.37 µM.

For another test, the species on record is Homo sapiens. As to the kind of experiment: To identify inhibition of the IFN signalling (Jak-Stat) pathway via expression of an eGFP reporter gene under the control of an IFN-stimulated response element (ISRE) containing MxA promoter. It counts as functional. The following applies: 30 µM. For orientation: Reporter assays use an easily measured gene product as a stand-in for the process of interest.

Test [7] has as its target T4, Tyrosyl-tRNA synthetase, putative (Trypanosoma cruzi (strain CL Brener)) (UniProt Q4DSP6).
T4 sequence (whole entry): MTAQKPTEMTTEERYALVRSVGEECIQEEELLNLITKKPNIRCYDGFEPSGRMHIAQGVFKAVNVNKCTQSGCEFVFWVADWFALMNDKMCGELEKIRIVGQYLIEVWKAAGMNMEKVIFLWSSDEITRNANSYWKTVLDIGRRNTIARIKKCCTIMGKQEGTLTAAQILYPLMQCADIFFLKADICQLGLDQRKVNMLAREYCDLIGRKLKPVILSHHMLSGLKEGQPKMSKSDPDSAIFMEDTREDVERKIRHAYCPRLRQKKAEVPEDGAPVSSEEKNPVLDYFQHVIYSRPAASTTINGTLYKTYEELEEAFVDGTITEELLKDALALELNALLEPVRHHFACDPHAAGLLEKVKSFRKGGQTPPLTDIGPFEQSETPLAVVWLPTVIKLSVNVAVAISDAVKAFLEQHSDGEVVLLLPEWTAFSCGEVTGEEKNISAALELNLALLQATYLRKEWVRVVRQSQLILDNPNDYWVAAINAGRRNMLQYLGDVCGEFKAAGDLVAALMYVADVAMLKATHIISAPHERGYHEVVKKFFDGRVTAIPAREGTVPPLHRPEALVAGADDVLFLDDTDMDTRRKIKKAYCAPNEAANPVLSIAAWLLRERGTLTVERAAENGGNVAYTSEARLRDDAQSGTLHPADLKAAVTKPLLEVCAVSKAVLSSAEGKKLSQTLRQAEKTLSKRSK
As to the kind of experiment: Trypanosoma cruzi tyrosyl tRNA synthetase (TcYRS) _High Tyrosine SOP. Note: in the data most compounds retested in dose-response had high values. It counts as functional. The note with it: 30 µM.

In test [8] the target is T4, Tyrosyl-tRNA synthetase, putative (Trypanosoma cruzi (strain CL Brener)). The experiment in a line: Trypanosoma cruzi tyrosyl tRNA synthetase (TcYRS) SOP. It counts as functional. The note with it: 30 µM.
Test [9] has as its target Chromo domain-containing protein 1 (Saccharomyces cerevisiae (strain ATCC 204508 / S288c) (Baker's yeast)) (UniProt P32657). As to the kind of experiment: ScCHD-1 Enzyme Inhibition Assay. Note: in the data most compounds retested in dose-response had high values. The following applies: 30 µM. It counts as functional.

For some of these results: Entries with a potency or affinity are not part of this list.

Chromo domain-containing protein 1 (Saccharomyces cerevisiae (strain ATCC 204508 / S288c) (Baker's yeast)), sequence (P32657 whole entry, the tested form may be a part): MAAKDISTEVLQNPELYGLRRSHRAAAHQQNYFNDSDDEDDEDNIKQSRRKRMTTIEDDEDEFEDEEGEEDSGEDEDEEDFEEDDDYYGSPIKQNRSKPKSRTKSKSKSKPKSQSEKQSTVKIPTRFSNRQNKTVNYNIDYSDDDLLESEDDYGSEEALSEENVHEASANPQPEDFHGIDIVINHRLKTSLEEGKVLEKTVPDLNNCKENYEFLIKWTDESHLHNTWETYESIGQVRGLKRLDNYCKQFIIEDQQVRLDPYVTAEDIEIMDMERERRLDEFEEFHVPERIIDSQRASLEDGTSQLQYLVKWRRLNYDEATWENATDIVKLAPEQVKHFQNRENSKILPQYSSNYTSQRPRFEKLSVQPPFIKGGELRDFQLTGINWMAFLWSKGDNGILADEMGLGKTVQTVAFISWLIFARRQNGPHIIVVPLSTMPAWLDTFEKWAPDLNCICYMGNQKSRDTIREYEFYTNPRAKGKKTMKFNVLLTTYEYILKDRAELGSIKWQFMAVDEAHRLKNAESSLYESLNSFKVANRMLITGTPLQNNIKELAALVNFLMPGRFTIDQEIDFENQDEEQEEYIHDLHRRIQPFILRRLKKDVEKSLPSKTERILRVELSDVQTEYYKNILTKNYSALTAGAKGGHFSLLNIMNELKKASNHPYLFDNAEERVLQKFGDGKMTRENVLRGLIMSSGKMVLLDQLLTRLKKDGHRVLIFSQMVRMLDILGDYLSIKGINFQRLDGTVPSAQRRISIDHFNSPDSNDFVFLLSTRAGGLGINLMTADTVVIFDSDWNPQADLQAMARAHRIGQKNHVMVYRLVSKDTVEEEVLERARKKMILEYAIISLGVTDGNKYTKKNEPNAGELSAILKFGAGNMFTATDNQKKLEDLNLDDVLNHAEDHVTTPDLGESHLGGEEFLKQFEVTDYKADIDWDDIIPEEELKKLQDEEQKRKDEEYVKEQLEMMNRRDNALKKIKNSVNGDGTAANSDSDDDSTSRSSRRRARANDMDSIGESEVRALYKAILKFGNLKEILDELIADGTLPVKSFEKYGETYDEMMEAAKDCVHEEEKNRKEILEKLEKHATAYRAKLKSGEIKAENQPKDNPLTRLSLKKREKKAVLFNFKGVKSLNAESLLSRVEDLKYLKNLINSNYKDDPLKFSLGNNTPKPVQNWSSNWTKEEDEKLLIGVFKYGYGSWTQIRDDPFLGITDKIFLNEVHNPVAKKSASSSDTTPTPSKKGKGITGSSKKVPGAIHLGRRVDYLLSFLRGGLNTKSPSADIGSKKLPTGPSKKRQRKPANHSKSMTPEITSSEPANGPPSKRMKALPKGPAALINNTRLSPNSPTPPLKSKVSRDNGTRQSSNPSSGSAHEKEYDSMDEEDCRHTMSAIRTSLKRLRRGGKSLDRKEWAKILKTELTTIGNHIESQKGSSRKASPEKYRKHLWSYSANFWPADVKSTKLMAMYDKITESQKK
Protein translocase subunit SecA (Escherichia coli (strain K12)), sequence (P10408 whole entry): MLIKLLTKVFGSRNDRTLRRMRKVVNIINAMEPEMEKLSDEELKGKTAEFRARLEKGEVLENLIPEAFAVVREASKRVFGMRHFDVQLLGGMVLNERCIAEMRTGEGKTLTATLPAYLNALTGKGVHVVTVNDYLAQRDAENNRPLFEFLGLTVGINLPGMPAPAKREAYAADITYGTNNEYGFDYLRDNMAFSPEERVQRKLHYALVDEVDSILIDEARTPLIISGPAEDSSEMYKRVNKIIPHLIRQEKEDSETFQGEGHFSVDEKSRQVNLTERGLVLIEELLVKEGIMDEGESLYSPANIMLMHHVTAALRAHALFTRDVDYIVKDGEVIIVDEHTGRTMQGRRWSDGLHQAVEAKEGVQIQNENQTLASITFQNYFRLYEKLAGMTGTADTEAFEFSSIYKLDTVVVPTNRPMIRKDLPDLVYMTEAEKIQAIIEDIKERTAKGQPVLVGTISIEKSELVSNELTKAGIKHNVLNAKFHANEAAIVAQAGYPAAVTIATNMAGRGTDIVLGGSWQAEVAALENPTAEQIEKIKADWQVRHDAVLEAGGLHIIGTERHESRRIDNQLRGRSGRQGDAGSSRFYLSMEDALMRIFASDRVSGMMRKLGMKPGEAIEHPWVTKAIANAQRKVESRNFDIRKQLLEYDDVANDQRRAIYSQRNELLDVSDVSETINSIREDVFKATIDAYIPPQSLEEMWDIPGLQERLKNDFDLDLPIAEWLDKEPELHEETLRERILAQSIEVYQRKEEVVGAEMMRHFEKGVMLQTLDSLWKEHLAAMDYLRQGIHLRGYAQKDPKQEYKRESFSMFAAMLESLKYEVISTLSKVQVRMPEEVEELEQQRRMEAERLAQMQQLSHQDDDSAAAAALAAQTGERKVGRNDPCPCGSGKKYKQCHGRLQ
Sialic acid-binding Ig-like lectin 9 (Homo sapiens), sequence (Q9Y336 whole entry): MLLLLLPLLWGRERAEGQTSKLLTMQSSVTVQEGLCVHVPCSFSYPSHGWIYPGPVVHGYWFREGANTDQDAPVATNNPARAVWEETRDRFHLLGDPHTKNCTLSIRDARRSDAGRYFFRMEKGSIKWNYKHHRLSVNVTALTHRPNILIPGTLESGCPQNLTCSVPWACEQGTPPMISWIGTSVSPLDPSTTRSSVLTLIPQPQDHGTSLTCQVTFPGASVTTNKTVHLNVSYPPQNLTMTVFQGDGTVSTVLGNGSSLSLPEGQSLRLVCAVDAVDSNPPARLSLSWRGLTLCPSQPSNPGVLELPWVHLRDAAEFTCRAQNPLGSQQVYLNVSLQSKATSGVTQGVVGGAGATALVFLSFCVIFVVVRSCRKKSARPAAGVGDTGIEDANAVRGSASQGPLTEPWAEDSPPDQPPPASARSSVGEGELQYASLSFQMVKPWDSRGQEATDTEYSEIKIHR

`CC(=O)NCCN1CCC(c2cccs2)CC1`: the Percent Effect in test [1] is -3.79%; in test [2], 5.48%; in [3], 4.81%; in test [4] it was 1.43%; in the test on Trypanosoma cruzi, 6.27%; in test [5], -1.36%. Besides, the Percent Effect is 17.9% in test [6]; 3.79% in the test filed under Homo sapiens; 2.15% in [7]; 10% in test [8]; -6.86% in test [9].
Consider `CC(C)n1ccnc1C1CCN(Cc2ccc(Cl)s2)CC1`, for which the Percent Effect in [1] is -4.43%; in test [2] it was 7.79%; in [3], 1.43%; in test [4] it was 13.8%; in the test with Trypanosoma cruzi, 7.96%; in [5] it was 6.9%. Also, the Percent Effect in [6] was 6.99%; in the test filed under Homo sapiens, 9.49%; in test [7], 8.6%; in test [8], 16.1%; in test [9], -1.15%.
Regarding `c1ccc(Oc2cc(CNCC3CNc4ccnn4C3)ccn2)cc1` (stereo unspecified), the Percent Effect in [1] is -2.02%; in test [2], 11.4%; in [3] it was -0.557%; in test [4], -0.022%; in the test on Trypanosoma cruzi it was 5.85%; in [5] it was 2.37%. Besides, the Percent Effect in test [6] was 11.7%; in the test listed under Homo sapiens it was 11.8%; in [7], 19.8%; in test [8], 20.2%; in [9], -13.3%.
As for `OCC1CCCN1c1cc(N2CCc3ccccc3C2)ncn1` (stereo unspecified), the Percent Effect is -5.73% in [1]; 5.2% in test [2]; -4.03% in test [3]; -9.93% in [4]; 8.13% in the test with Trypanosoma cruzi; -6.95% in test [5]. The Percent Effect in test [6] is 7.84%; in the test filed under Homo sapiens, -3.87%; in [7], 3.81%; in [8], 14.1%; in test [9] it was -20.3%.
`CC(C)Oc1ccc(CNC(=O)CC(F)(F)F)cc1F`: the Percent Effect is -5.61% in test [1]; 10.5% in [2]; -1.12% in [3]; 6.95% in test [4]; -2.52% with Trypanosoma cruzi; 1.08% in test [5]. Moreover, the Percent Effect is 1.78% in test [6]; -11.2% in the test filed under Homo sapiens; 4.43% in test [7]; 11.1% in test [8]; -4.45% in test [9].
Regarding `CN1CCN(C(=O)c2cnc3c(cnn3C3CCCC3)c2)CC1`, the Percent Effect in [1] is -5.03%; in [2], 12.7%; in test [3], -2.67%; in test [4] it was -0.596%; with Trypanosoma cruzi it was 8.78%; in test [5], 5.7%. For the same compound, the Percent Effect in [6] was 1.72%; in the test filed under Homo sapiens it was -7.07%; in test [7], 5.42%; in test [8], 16.5%; in [9] it was -5.9%.
With `CC(C)(CNC(=O)OC(C)(C)C)NC(=O)C1CC(=O)N(C2CC2)C1` (stereo unspecified), the Percent Effect in test [1] was -7.68%; in test [2], -2.7%; in test [3], -1.58%; in test [4], -8.17%; in the test on Trypanosoma cruzi it was -8.11%; in test [5], -1.24%. For the same compound, the Percent Effect in [6] is 7.3%; in the test listed under Homo sapiens, 20.6%; in test [7], -2.15%; in [8], 3.7%; in [9], -4.06%.
Consider `COc1cccc(CN(C)C(=O)Nc2ccc3c(c2)OCCO3)c1`, for which the Percent Effect in [1] was -0.723%; in test [2], 18.4%; in test [3] it was -0.168%; in [4], -10.2%; in the test with Trypanosoma cruzi, 0.0974%; in test [5], 2.37%. Besides, the Percent Effect in [6] was 26.6%; in the test filed under Homo sapiens, 22.9%; in test [7], 1.06%; in [8] it was 10.4%; in test [9] it was -8.52%.
For the compound `CC(=O)N(Cc1ncc(C(C)C)o1)C1CCN(CCn2cccn2)C1` (stereo unspecified), the Percent Effect was 0.67% in test [1]; 10.8% in test [2]; -13.2% in test [3]; 0.985% in [4]; 2.69% with Trypanosoma cruzi; 0.924% in [5]. In addition, the Percent Effect in test [6] was 18.9%; in the test listed under Homo sapiens, -1.48%; in [7], 14.8%; in test [8], 1.22%; in test [9], -4.25%.
With `O=S(=O)(Nc1cnn(C2CCOCC2)c1)c1c(F)cccc1F`, the Percent Effect is 1.19% in test [1]; -2.6% in test [2]; -13.6% in test [3]; 5.79% in test [4]; -2.66% in the test with Trypanosoma cruzi; -1.94% in test [5]. The Percent Effect in test [6] is 10.4%; in the test filed under Homo sapiens, 5.2%; in test [7], 2.12%; in [8], 1.28%; in test [9], -4.35%.
For the compound `Clc1ccc2cccnc2c1CN1CCCC1Cn1cncn1` (stereo unspecified), the Percent Effect in test [1] was -1.02%; in test [2], -10.8%; in test [3] it was -3.88%; in test [4] it was -0.559%; with Trypanosoma cruzi it was -5.85%; in test [5] it was 4.99%. Besides, the Percent Effect in test [6] was 7.18%; in the test filed under Homo sapiens, 63.7%; in [7], 7.92%; in [8], -1.22%; in test [9], 5.04%.
